Bioassay records: PubChem BioAssay, National Center for Advancing Translational Sciences (NCATS)
A selection: hits, their analogues and other compounds. The true share with any hit is near 10%.
NPR1 antag: human Npr1 receptor antagonism; P16066; HEK293 hNpr1 GloSensor cGMP, ANP-stimulated luminescence; Potency, µM (top dose mostly 46.3 µM), inactives show at the highest dose activity change, negative = inhibition, actives largely listed as inhibitors; 76,000 compounds, 1.6% hits; AID 1347048; calls by dose curve; also: nearly all actives have a fitted effect of over 60% in size
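HEK293 cells stably expressing human Npr1 and cGMP GloSensor pGS-40F, loaded 2 h with 2% GloSensor reagent, given compound 30 min at room temperature. Luminescence read before and 20 min after 0.1 nM hNppA.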
GPT2 inh: blocks human glutamate pyruvate transaminase 2 | 100,000 compounds, 0.25% hits | Recombinant GPT2, coupled pyruvate oxidase/HRP Amplex Red fluorescence | Q8TD30 | Potency, µM (highest dose often 57.7 µM), inactives show at the top dose activity change, negative = inhibition, most hits filed as inhibitors; also: nearly all actives have a fitted effect of over 60% in size
Target sequence (Q8TD30 whole entry, looked up): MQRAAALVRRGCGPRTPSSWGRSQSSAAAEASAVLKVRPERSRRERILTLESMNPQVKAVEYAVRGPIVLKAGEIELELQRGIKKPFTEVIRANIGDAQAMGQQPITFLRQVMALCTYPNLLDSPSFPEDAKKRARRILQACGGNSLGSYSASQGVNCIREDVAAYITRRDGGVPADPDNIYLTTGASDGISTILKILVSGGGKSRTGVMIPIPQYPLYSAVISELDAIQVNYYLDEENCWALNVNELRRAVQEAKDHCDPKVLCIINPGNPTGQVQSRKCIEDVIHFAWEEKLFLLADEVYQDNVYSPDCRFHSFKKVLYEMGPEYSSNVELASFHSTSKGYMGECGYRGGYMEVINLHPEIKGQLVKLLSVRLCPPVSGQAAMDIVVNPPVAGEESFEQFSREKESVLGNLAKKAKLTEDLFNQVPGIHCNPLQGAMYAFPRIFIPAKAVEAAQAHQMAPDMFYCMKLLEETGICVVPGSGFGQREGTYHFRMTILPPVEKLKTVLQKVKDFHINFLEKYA
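Recombinant GPT2 (10ng/uL) with 250uM a-KG and 2mM L-alanine, 30 min at room temperature, in HEPES pH 7.5 buffer. Pyruvate detected by pyruvate oxidase/HRP/Amplex Red fluorescence after 30 min in the dark; AOA (50uM) as positive control.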
HEK293 tox: kills HEK 293 cells | Potency, µM (top dose mostly 115 µM), without a hit: at the top dose activity change, negative = cytotoxicity, hits mostly inhibitors | 94,000 compounds, 6.6% hits | HEK 293 viability, ATP luminescence (CellTiter-Glo), 48-72 h; also: nearly all actives have a fitted effect of over 60% in size
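Cells seeded first (HEK 293, 250 cells/well), then compound added by pintool. Incubation ran 48 or 72 hr at 37 degree Celsius. CellTiter-Glo was added and luminescence imaged after 10 min at room temperature.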
3T3 cytotox: kills NIH 3T3 cells; NIH 3T3 viability, CellTiter-Glo ATP luminescence, 48-72 h; Potency, µM (highest dose often 96.7 µM), for the others: at the highest dose activity change, negative = cytotoxicity, most hits filed as inhibitors; 94,000 compounds, 4.3% hits; AID 1345082; also: nearly all actives have a fitted effect of over 55% in size
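Mouse fibroblast NIH 3T3 cells, 400 per well, received compound via pintool and were incubated for 48 or 72 hr prior to CellTiter-Glo ATP luminescence measurement.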
FLuc inh: blocks purified firefly luciferase enzyme activity | P08659 | purified P. pyralis luciferase, luminescence, biochemical | Potency, µM (series often up to 115 µM), actives largely listed as inhibitors | 76,000 compounds, 2.5% hits | AID 1347043; also: nearly all actives have a fitted effect of over 65% in size
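Biochemical qHTS: compound (6-point titration) added to 10uM D-luciferin plus 10uM ATP in Tris acetate pH 7.5 buffer with Mg, Tween-20 and BSA, then purified enzyme at 10nM; light output imaged.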
* = called active by the depositor; i = inactive; ? = inconclusive; / = no result given; ! = a repeat was not active; [ ] = remark or other dose. Unless noted, calls follow the shape of the dose curve; as a rule, active = well fitted curve in the direction sought with a large enough effect; inconclusive = small, poorly fitted or top-dose-only effect, or another doubt; inactive = no such curve, though single readings can be large; an effect the other way counts as inactive or inconclusive. % is scaled to controls: 0 for no effect and ±100 for the full control effect; potency is read from the fitted curve at half-maximal effect.

SMILES	NPR1 antag	GPT2 inh	HEK293 tox	3T3 cytotox	FLuc inh
CC(=O)N1CCC(N2CCC[C@H]2c2nc(-c3ccc(-c4ccncc4)nc3)no2)CC1	2%[70.6 µM]	-5%[88.5 µM]	-13%[172 µM]	?	i
O=C(NC1CC1)c1ccc2nnc(-c3cc[nH]c3)n2c1	/	i	i	-12%[138 µM]	/
O=C(Cn1ccn2nc(-c3ccccc3)c(CO)c2c1=O)Nc1cc(Cl)cc(Cl)c1	0%	2%	50µM*	-24%	i
Cc1cccc(NC(=O)N2CC(Oc3ccccc3-c3nc(-c4ccccc4)no3)C2)c1	2%	i	-3%	-13%	i
c1ccc(OCc2noc(-c3ccc(NCC4CCCCO4)nc3)n2)cc1 (stereo not drawn)	-20%	4%	?	?	?
O=C(NCc1ccc(F)c(F)c1)c1nc2sccn2c1-c1ccccc1	/	i	?	?	/
Cc1cn2nc(C(=O)Nc3ccc(F)cc3C)cc2c(N2CCSCC2)n1	15%	i	?	?	i
Cn1cc(-c2cnc(Nc3cnccn3)c3c2CCO3)cn1	-1%[70.6 µM]	-30%[88.5 µM]	2%[172 µM]	?	?
COc1ccccc1-c1cc(C(=O)NCc2ccccc2)nn2cnnc12	/	i	?	?	/
COc1cccc(-c2ccc(CN3CCCC(N[S+](=O)([O-])c4ccc(C)cc4)C3)cc2)c1 (stereo not drawn)	/	-9%	28µM*	?	/
CC1=C(C(=O)Nc2ccccc2)C(c2cccc(C)c2)N2C(CC(=O)NC(C)C)=CSC2=N1 (stereo not drawn)	?	i	?	?	i
Cc1ccc(CN2CCC3(CC2)CC(=O)N(c2ccccc2)c2ccccc2O3)cc1	7%	i	32µM*	40µM*	i
CNC(=O)CCn1ncc2cc(OCc3ccccc3-c3cc(F)ccc3C)ccc21	-27%[70.6 µM]	4%[88.5 µM]	63µM*	79µM*	?
O=Cc1ccccc1-c1cnc2ccccc2c1	/	-13%[88.5 µM]	-25%[172 µM]	79µM*	/
O=C(NCc1cccc(C(F)(F)F)c1)c1cn2cc(-c3ccccc3)sc2n1	/	?	45µM*	-26%	/
COc1ccc(Nc2ccnc(N3CCC(C(=O)NCC4CC4)CC3)n2)cc1	/	-43%	?	40µM*	/
O=C(NCc1cccc(Cl)c1)c1ccc2nnc(C3CCCC3)n2c1	/	i	?	40µM*	/
COc1ccc(-c2ccnc3nc(CCc4ccccc4)nn23)c(F)c1	5%	-7%	?	?	i
Oc1ccc(-c2nc(C3CC3)nc3c2CN(CC2CCCCC2)CC3)cc1	2%	-11%	79µM*	?	i
O=C(c1scc2c1OCCO2)N1CCCC(N2CCN(c3cccc(Cl)c3)CC2)C1 (stereo not drawn)	1%	-3%	-17%	-14%	i
Cc1cccc(N2CCN(C(=O)c3noc(-c4ccc5c(c4)OCO5)n3)CC2)c1	-1%	-2%	?	?	22µM*
COc1ccc(-c2nccc3c(=O)cc(-c4cccnc4)oc23)cc1OC	0%[70.6 µM]	4%[88.5 µM]	-7%[172 µM]	22µM*	i
Fc1cccc(CN2CCNc3cc(Nc4cccnc4)ncc3C2)c1	-9%[70.6 µM]	?	?	32µM*	35µM*
CCC(C)NC(=O)N1CC(Oc2ccccc2-c2nc(-c3ccccc3)no2)C1 (stereo not drawn)	-4%	-13%	?	35µM*	?
O=C(Cc1cccc(Cl)c1)N1CCC2(C1)C(=O)N(CCc1ccccc1)c1ccccc12 (stereo not drawn)	0%	i	32µM*	45µM*!	i
SMILES	NPR1 antag	GPT2 inh	HEK293 tox	3T3 cytotox	FLuc inh
CCOCC(=O)N1CCC2(CC1)CC(CO)N(C(=O)c1ccccc1)C2 (stereo not drawn)	/	2%	i	4%	/
C[C@@H]1CN(Cc2nnnn2CC(=O)NC2CCN(Cc3ccccc3)CC2)C[C@H](C)O1	4%	0%	i	-1%	i
CC(=O)N1CC(CO)C2(CCN(C(=O)c3cccc(Br)c3)CC2)C1 (stereo not drawn)	0%	i	1%	-9%	i
CCCC(=O)N1Cc2ccccc2CC2(CCCN(C)C2)C1 (stereo not drawn)	/	i	89µM*	?	/
O=C(c1ccc(CCC2COc3ccccc3O2)cc1)N1CCCCC1 (stereo not drawn)	?	-6%	?	?	35µM*
COc1ccc(-c2cc(N3CCCC(NC(=O)c4cc(C)ccc4C)C3)n[nH]2)cc1 (stereo not drawn)	-19%	?	?	32µM*	i
CCCc1nn(-c2cccc(C)c2)c(=O)n1CC(=O)NCC1(O)CCCCC1	5%	i	-8%	-5%	i
O=C(C[C@H]1NC(=O)c2ccccc2NC1=O)Nc1cccc(C(F)(F)F)c1	0%	3%	45µM*	?	i
CC1OC(OC2C(C)OC(OC3C(OC(=O)/C=C/c4ccc(O)cc4)C(CO)OC(OC4(COC(=O)/C=C/c5ccc(O)cc5)OC(CO)C(O)C4O)C3OC3OCC(O)(CO)C3O)C(O)C2O)C(O)C(O)C1O (stereo not drawn)	/	-22%[17.1 µM]	/	/	/
COc1cccc(-c2noc(COC(=O)C3=CN(Cc4ccccc4)S(=O)(=O)N=C3C)n2)c1	-24%	i	?	-21%	?
COCCNC(=O)c1cc(-c2ccc([S+](C)(=O)[O-])cc2)c2cccn2n1	/	i	?	?	/
COCCO[C@H]1C(=O)N(C2CCN(C(=O)c3ocnc3C)CC2)[C@H]1c1ccncc1	0%	i	i	-4%	i
CCN1c2cc(C(=O)Nc3cc(F)cc(F)c3)ccc2C(=O)N2CCCCC21 (stereo not drawn)	-12%	-9%	35µM*	28µM*	i
CN1CCCCCC(O)c2cc(C(=O)N3CCc4ccccc43)ccc21 (stereo not drawn)	?	?	?	35µM*	?
Cc1noc(-c2cn(C3CCN(C(=O)c4cc5ccccc5[nH]4)CC3)nn2)n1	-3%	i	-21%	?	i
O=C1c2c(nc(COc3ccc4c(c3)OCO4)n2Cc2ccccc2)NCCN1Cc1cccc(Cl)c1	?	-1%	32µM*	22µM*	i
CCN1c2cc(C(=O)Nc3cccc(SC)c3)ccc2C(=O)N2CCCCCC21 (stereo not drawn)	?	i	22µM*	22µM*	i
